Measurements reported in PubChem BioAssay.
Active and inactive are the calls of the source.

Experiments:
[1] = E. coli DRC41 culture turbidity changes, primary screen, E. coli filamentation inducer project, strain DRC41, OD650, 48 h (AID 1152);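 further: E. coli MC1000 strain DRC41 lacking acrAB efflux pump and sulA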; settings: E. coli DRC41 (acrAB sulA), higher = more signal, called active from +8 up or from −8 down
[2] = small-molecule binders of probe aLefty1, primary screen, biochemical, small-molecule microarray, 635/667 nm fluorescence (AID 1153); settings: higher = more signal;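 further: score merges spot fluorescence with signal-to-noise ratio from the scanned slide images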
[3] = PSAC antagonists in infected red cells, primary screen, cell-based, P. falciparum Indochina, OD700, 1 h (AID 1154); settings: P. falciparum Indochina infected RBC osmotic lysis, higher = more signal, called active from +8 up or from −8 down
[4] = PSAC antagonists in infected red cells, primary screen, cell-based, P. falciparum Indochina, OD700, 2 h (AID 1155);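 further: lysis reports solute entry through the parasite surface anion channel PSAC; channel blockers reduce lysis of infected cells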; settings: P. falciparum Indochina infected erythrocytes, osmotic lysis OD700; higher = more signal, called active from +8 up or from −8 down
[5] = osmotic lysis modulators in infected erythrocytes, primary screen, PSAC antagonist project, cell-based, P. falciparum Indochina, OD700, 3 h (AID 1156); settings: higher = more signal, called active from +8 up or from −8 down
[6] = PSAC antagonists in infected red cells, primary screen, cell-based, P. falciparum Indochina, OD700, 18 h (AID 1157); settings: P. falciparum Indochina infected erythrocytes, osmotic lysis OD700, 18 h; higher = more signal, called active from +8 up or from −8 down
[7] = modulators of S6 phosphorylation in cells, primary screen, cell-based, A549, cytoblot, luminescence, serum-stimulated (AID 1158); settings: A549 phospho-S6 cytoblot, 5 h, higher = more signal;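 further: serum-stimulated A549 lung adenocarcinoma cells; signal is phosphorylated S6 detected by cytoblot immunostaining with HRP secondary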
[8] = target: NADPH oxidase 2 (Homo sapiens) (UniProt P04839); assay: NOX2-dependent H2O2 signal modulators, primary screen, NOX inhibitor project, cell-based, HEK293-NOX2, PMA-stimulated, Amplex Red fluorescence (AID 1159); settings: 45 min, higher = more signal, called active from +8 up or from −8 down; further: test concentration not given here
[9] = target: NADPH oxidase 4 (Homo sapiens) (UniProt Q9NPH5); assay: NOX4-dependent H2O2 signal modulators, primary screen, NOX inhibitor project, cell-based, HEK293-NOX4, tetracycline-induced, Amplex Red fluorescence (AID 1160); settings: 45 min, higher = more signal, called active from +8 up or from −8 down
[10] = target: NADPH oxidase 5 (Homo sapiens) (UniProt Q96PH1); assay: NOX5-dependent H2O2 signal modulators, primary screen, NOX inhibitor project, cell-based, HEK293-NOX5, Amplex Red fluorescence (AID 1161); settings: HEK293-NOX5, ionomycin, 45 min, higher = more signal
[11] = A549 cell viability effects, profiling panel, calcein-AM fluorescence, 48 h, basal (AID 1162); settings: higher = more signal; further: test concentration not given here
[12] = adipocyte viability effects, profiling panel, cell-based, 3T3-L1 adipocytes, calcein-AM fluorescence, 48 h, basal (AID 1163); settings: 3T3-L1 adipocytes viability, higher = more signal; further: test concentration not given here
[13] = HepG2 cell viability effects, profiling panel, calcein-AM fluorescence, 48 h, basal (AID 1164); settings: higher = more signal; further: test concentration not given here
[14] = MM1S cell viability effects, profiling panel, calcein-AM fluorescence, 48 h, basal (AID 1165); settings: higher = more signal;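 further: viability of MM1S multiple myeloma cells under basal unstimulated conditions; test concentration not given here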
[15] = basal RPMI8226 viability, no added stimulus, profiling panel, cell-based, calcein-AM fluorescence, 48 h, PK04 Diversity Set (AID 1166); settings: RPMI8226 myeloma viability, higher = more signal;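 further: cells grown under basal conditions without added stimulus; test concentration not given here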
[16] = basal HepG2 mitochondrial membrane potential changes, profiling panel, cell-based, JC-1 fluorescence, 24 h, 100 nL compound (AID 1167); settings: higher = more signal; further: test concentration not given here
[17] = basal 3T3-L1 adipocyte mitochondrial potential changes, profiling panel, cell-based, JC-1 fluorescence, 3T3-L1 adipocytes, 24 h, 100 nL compound (AID 1168); settings: JC-1 mitochondrial fluorescence, higher = more signal, called active from +8 up or from −8 down; further: test concentration not given here
[18] = basal RPMI8226 mitochondrial membrane potential changes, profiling panel, cell-based, JC-1 fluorescence, 24 h, 100 nL compound (AID 1169); settings: RPMI8226 myeloma, JC-1 mitochondrial potential fluorescence, higher = more signal; further: test concentration not given here
[19] = basal MM1S mitochondrial membrane potential changes, profiling panel, cell-based, JC-1 fluorescence, 24 h, 100 nL compound (AID 1170); settings: higher = more signal; further: test concentration not given here
[20] = A549 lung cancer cell viability effects, profiling panel, resazurin fluorescence, 24 h, PK04 Diversity Set (AID 1171); settings: higher = more signal, called active from +8 up or from −8 down; further: test concentration not given here

NADPH oxidase 5 (Homo sapiens), sequence (Q96PH1 whole entry, looked up): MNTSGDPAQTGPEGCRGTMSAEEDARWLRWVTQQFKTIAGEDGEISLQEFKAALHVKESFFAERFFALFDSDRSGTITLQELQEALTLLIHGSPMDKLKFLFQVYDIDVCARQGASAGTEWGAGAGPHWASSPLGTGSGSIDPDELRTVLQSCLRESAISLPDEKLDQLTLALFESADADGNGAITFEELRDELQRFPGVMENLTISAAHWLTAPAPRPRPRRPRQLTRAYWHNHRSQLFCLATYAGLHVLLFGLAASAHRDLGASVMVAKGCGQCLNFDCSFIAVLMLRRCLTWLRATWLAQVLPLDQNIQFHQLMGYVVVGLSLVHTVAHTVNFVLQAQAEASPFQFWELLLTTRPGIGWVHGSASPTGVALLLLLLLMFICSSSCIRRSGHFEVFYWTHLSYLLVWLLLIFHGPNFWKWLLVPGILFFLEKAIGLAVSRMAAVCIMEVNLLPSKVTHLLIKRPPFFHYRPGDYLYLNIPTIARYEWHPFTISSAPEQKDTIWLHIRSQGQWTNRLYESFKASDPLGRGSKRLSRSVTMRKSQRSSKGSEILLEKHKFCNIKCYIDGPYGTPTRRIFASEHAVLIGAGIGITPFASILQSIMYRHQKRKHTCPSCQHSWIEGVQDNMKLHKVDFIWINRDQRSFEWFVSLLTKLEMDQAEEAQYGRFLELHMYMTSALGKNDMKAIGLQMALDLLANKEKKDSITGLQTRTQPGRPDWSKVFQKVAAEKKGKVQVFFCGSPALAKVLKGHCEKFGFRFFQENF
NADPH oxidase 2 (Homo sapiens), sequence (P04839 whole entry, looked up): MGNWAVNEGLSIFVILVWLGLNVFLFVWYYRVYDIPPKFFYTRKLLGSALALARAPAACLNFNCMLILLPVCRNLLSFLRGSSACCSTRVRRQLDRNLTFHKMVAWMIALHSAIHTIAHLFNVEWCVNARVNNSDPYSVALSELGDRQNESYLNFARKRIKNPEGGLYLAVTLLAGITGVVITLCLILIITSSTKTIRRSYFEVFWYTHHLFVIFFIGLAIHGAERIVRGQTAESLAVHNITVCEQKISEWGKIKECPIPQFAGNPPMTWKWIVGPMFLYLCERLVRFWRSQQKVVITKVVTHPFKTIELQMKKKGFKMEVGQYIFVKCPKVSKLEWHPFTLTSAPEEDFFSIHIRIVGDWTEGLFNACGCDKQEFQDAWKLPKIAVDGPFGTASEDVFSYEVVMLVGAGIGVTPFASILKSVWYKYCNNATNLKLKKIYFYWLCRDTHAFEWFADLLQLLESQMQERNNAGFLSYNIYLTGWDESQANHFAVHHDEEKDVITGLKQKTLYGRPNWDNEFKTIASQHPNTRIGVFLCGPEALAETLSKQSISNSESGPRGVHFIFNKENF
NADPH oxidase 4 (Homo sapiens), sequence (Q9NPH5 whole entry, looked up): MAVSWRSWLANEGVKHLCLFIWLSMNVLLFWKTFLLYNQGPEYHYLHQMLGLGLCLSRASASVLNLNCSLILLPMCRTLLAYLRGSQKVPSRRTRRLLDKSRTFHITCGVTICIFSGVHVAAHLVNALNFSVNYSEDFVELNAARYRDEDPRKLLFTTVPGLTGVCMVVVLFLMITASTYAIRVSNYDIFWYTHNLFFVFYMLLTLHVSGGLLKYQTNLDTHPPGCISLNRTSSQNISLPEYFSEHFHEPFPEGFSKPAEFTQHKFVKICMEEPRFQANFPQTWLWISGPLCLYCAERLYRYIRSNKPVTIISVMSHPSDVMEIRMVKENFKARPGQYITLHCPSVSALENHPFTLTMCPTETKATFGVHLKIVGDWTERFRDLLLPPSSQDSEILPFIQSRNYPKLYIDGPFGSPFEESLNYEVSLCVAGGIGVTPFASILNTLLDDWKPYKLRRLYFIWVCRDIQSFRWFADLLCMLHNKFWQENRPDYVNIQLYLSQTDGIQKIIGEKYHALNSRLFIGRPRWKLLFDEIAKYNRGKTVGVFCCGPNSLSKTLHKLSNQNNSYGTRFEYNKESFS

SMILES	z-score [1]	composite z-score [2]	z-score [3]	z-score [4]	z-score [5]	z-score [6]	z-score [7]	z-score [8]	z-score [9]	z-score [10]	z-score [11]	z-score [12]	z-score [13]	z-score [14]	z-score [15]	z-score [16]	z-score [17]	z-score [18]	z-score [19]	z-score [20]
CC(c1ccccc1)C(O)C1C=CC2C(=O)N(C)C(=O)C2N1NC(=O)OC(C)(C)C (stereo not given)	-0.288 (inactive)	0.839	0.667 (inactive)	0.871 (inactive)	-0.344 (inactive)	0.508 (inactive)	-0.683	-0.326 (inactive)	-0.289 (inactive)	-1.2	-0.431	0.173	-0.527	-0.391	-0.347	-0.741	-0.439 (inactive)	-0.104	0.772	0.866 (inactive)
CS(=O)(=O)CCOC(=O)C1=CC(CCCO)=CC(C2CC2)N(Cc2cc3c(cc2Br)OCO3)C=C1C(=O)OCCS(C)(=O)=O (stereo not given)	0.307 (inactive)	0.131	3.83 (inactive)	1.02 (inactive)	0.106 (inactive)	0.504 (inactive)	0.404	-1.56 (inactive)	-0.0814 (inactive)	-1.11	1.25	0.385	0.862	-0.538	-0.246	3.31	0.262 (inactive)	-0.41	-1.37	0.796 (inactive)
COC(=O)c1c2oc(c1C(=O)OC)C(=O)NC1(CCCCC1)c1cn(nn1)C[C@H](Cc1ccccc1)NC(=O)N[C@H](CO)CC2	2.35 (inactive)	-0.258	1.66 (inactive)	-0.265 (inactive)	0.869 (inactive)	0.285 (inactive)	0.229	-0.463 (inactive)	1.26 (inactive)	-0.0346	0.947	-0.0442	0.22	0.813	1.17	0.537	0.691 (inactive)	0.564	-0.887	1.09 (inactive)
O=C1NC(=O)C2C1C=CC(C(O)c1ccc(I)cc1)N2Nc1ccc(Cl)cc1Cl (stereo not given)	-0.971 (inactive)	0.618	5.17 (inactive)	0.872 (inactive)	-1.72 (inactive)	-1.16 (inactive)	1.22	-0.204 (inactive)	-4.36 (inactive)	-0.634	-0.519	0.53	-0.363	-3.83	-4.06	-2.51	-1.25 (inactive)	-0.984	-1.09	-1.59 (inactive)
[N-]=[N+]=NCc1ccccc1[C@@H]1OC(c2ccc(OCCCO)cc2)=N[C@]1(CCS(=O)(=O)c1ccccc1)C(=O)N1CCCCC1	0.323 (inactive)	0.522	22.8 (active)	7.3 (inactive)	1.59 (inactive)	1.06 (inactive)	0.34	0.196 (inactive)	1.19 (inactive)	2	1.26	-0.418	1.43	-0.504	-0.0169	-0.132	-0.159 (inactive)	-0.653	-1.87	-0.182 (inactive)
COC(=O)[C@]1(Cc2ccccc2)N=C(c2ccc(OCCCO)cc2)O[C@@H]1c1ccccc1N=[N+]=[N-]	-1.19 (inactive)	-0.324	28 (active)	24.7 (active)	0.883 (inactive)	4.33 (inactive)	0.483	-0.936 (inactive)	1.14 (inactive)	0.0948	-2.41	0.574	-5.44	-3.61	-3.66	-2.75	-0.223 (inactive)	-1.13	-2.9	-2.87 (inactive)
O=C1OCCC=C[C@H]2OC34C=CCN(Cn5nnc6ccccc65)C(=O)[C@H]3N(CCO)C(=O)[C@@H]4C12 (stereo not given in full)	1.41 (inactive)	-0.147	1.03 (inactive)	0.793 (inactive)	1.08 (inactive)	0.601 (inactive)	-0.18	1.55 (inactive)	1.22 (inactive)	1.73	-0.679	0.432	-0.556	0.897	-1.08	-0.298	0.756 (inactive)	0.42	-0.0431	0.293 (inactive)
CCCCC(=C=CC[C@@H](O)c1ccc(CO)o1)CCO	0.702 (inactive)	0.459	2.3 (inactive)	0.631 (inactive)	0.399 (inactive)	0.208 (inactive)	0.126	2.35 (inactive)	1.49 (inactive)	1.3	1.48	-0.186	0.376	-0.277	0.275	0.761	0.618 (inactive)	0.0267	0.321	1.28 (inactive)
COc1ccc([Si](C)(C)[C@H]2[C@H](CC(=O)N3CCC[C@H]3CO)O[C@@]3(C(=O)N(Cc4cccc(N5CCOC5=O)c4)c4ccccc43)[C@@H]2C)cc1	1.18 (inactive)	-0.017	4.76 (inactive)	1.13 (inactive)	0.618 (inactive)	0.722 (inactive)	0.305	1.73 (inactive)	1.76 (inactive)	4.67	-0.0923	0.1	-0.0734	-2.19	-3	2.76	-0.0541 (inactive)	-0.952	-0.0702	0.299 (inactive)
COC(=O)[C@@]1(Cc2ccccc2)[C@H]2c3cc(C(=O)N(C)C)n(CCc4c[nH]c5ccc(O)cc45)c3C[C@H]2CN1C(=O)c1ccccc1	0.263 (inactive)	-0.0831	7.05 (inactive)	-0.38 (inactive)	0.102 (inactive)	-1.32 (inactive)	1.82	-2.52 (inactive)	-7 (inactive)	-2.41	-0.206	0.389	1.22	-0.988	-0.235	-1.3	-0.215 (inactive)	-0.532	-1.57	0.349 (inactive)
O=C1O[C@@H](c2ccccc2)[C@@H](c2ccccc2)N2[C@@H](c3ccc(OCCO)cc3)[C@]3(C(=O)Nc4ccc(C#CC5=CCCCC5)cc43)[C@@H](C(=O)N3CCCCCCC3)[C@H]12	0.343 (inactive)	2.14	3.46 (inactive)	1.85 (inactive)	0.501 (inactive)	1.03 (inactive)	-0.262	0.463 (inactive)	0.159 (inactive)	0.293	-0.364	0.284	1.1	-0.446	-1.31	0.226	-4.13 (inactive)	-0.831	-1.14	-0.207 (inactive)
CC1CC/C=C\[C@H]2OC34C=CCN(Cn5nnc6ccccc65)C(=O)[C@H]3N(CCCCCO)C(=O)[C@@H]4C2C(=O)O1 (stereo not given in full)	0.996 (inactive)	-0.624	0.586 (inactive)	0.253 (inactive)	0.193 (inactive)	0.626 (inactive)	0.0478	0.664 (inactive)	0.341 (inactive)	1.68	-0.306	0.393	-0.841	1.4	-0.0074	0.944	0.516 (inactive)	0.727	-0.124	0.411 (inactive)
COCCCNC(=O)[C@@]1(CCS(=O)(=O)c2ccccc2)N=C(c2ccc(OCCCO)cc2)O[C@H]1c1ccccc1N=[N+]=[N-]	1.12 (inactive)	0.517	29.4 (active)	21 (active)	1.28 (inactive)	0.425 (inactive)	1.62	-5.07 (inactive)	-2.78 (inactive)	-2.11	-0.196	2.02	-0.43	0.0021	-2.28	0.4	-0.636 (inactive)	-0.938	-1.2	1.36 (inactive)
COCCOC(=O)N1C(=O)[C@@]2(c3cc(C#CC4=CCCCC4)ccc31)[C@H](C(N)=O)[C@H]1C(=O)O[C@H](c3ccccc3)[C@H](c3ccccc3)N1[C@@H]2c1ccc(O)cc1	1.04 (inactive)	0.148	1.19 (inactive)	-0.933 (inactive)	0.161 (inactive)	-1.13 (inactive)	2.41	1.11 (inactive)	0.563 (inactive)	2.76	0.282	0.326	0.581	-3.07	-4.54	-1.89	1.1 (inactive)	-1.22	-0.992	-1.77 (inactive)
COC(=O)[C@@]1(Cc2ccccc2)[C@H]2c3cc(C(=O)N4CCCC4)n(Cc4c(CO)[nH]cc(C)c4=O)c3C[C@H]2CN1C(=O)c1ccccc1	-1.73 (inactive)	-0.0971	0.315 (inactive)	0.32 (inactive)	1.27 (inactive)	0.397 (inactive)	-0.289	0.562 (inactive)	-0.976 (inactive)	-2.9	-1.45	-0.412	-0.844	-0.662	-2.04	-0.401	-0.276 (inactive)	-0.797	-0.444	0.739 (inactive)
COCCOC(=O)N1C(=O)[C@@]2(c3ccccc31)[C@H](c1ccc(OCCO)cc1)N1[C@H](c3ccccc3)[C@H](c3ccccc3)OC(=O)[C@H]1[C@@H]2C(=O)N1CCc2cc(OC)c(OC)cc2C1	0.341 (inactive)	0.358	12.7 (active)	3.86 (inactive)	1.99 (inactive)	2.18 (inactive)	0.828	1.16 (inactive)	1.52 (inactive)	-0.259	0.114	1.09	1.37	0.175	-0.0296	0.39	3.06 (inactive)	-0.749	-1.53	-0.247 (inactive)
